Assay results taken from PubChem BioAssay (EPA / NIEHS).
The source made the active and inactive calls. The calls were made as follows: active = hit-call score of the fitted dose curve at least 0.9, where 1 is the maximum; inactive = score below 0.9.

How the values were obtained:
[1] = ATG_CRE_CIS: Attagene CIS-FACTORIAL HepG2 Assay for human cAMP Responsive Element (CRE) binding protein 3 (AID 2282926); settings: HepG2 CRE cis-reporter, Attagene multiplexed mRNA; actives raise or lower the signal
Procedure, shortened: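 HepG2 cells transiently transfected with cis-element-driven multiple reporter transcription units; CRE reporter mRNA measured 24 h after dosing by RT-PCR, 6-FAM labelling, HpaI digestion and capillary electrophoresis. Bidirectional fit versus DMSO baseline.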

[2] = target: CCAAT/enhancer-binding protein beta (Homo sapiens) (UniProt P17676); assay: ATG_C_EBP_CIS: Attagene CIS-FACTORIAL HepG2 Assay for human CCAAT/Enhancer Binding Protein (C/EBP) beta (AID 2282927); settings: HepG2 Attagene cis-factorial transcription factor reporter; actives raise or lower the signal
Procedure, shortened: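 Changes in reporter mRNA, rather than exogenous chimeric receptor activity, reflect native C/EBP signalling in transfected HepG2 cells dosed for 24 h; transcripts are detected by RT-PCR and capillary electrophoresis.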

[3] = ATG_CMV_CIS: Attagene CIS-FACTORIAL HepG2 Assay for human CMV (Internal Marker) (AID 2282928); settings: HepG2 CMV promoter reporter, transcription factor profiling; actives raise or lower the signal;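 also: endpoint acts as a background internal control marker rather than a target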
Procedure, shortened: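 CMV internal-marker background readout in transiently transfected HepG2 cells bearing cis-regulated reporter units. Reporter mRNA is measured 24 h after dosing by RT-PCR and capillary electrophoresis, with bidirectional fitting against DMSO.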

[4] = ATG_DR4_LXR_CIS: Attagene CIS-FACTORIAL HepG2 Assay for human Liver X Receptor (LXR), DR4 submotif (AID 2282929); settings: HepG2 Attagene DR4 cis-reporter, mRNA transcription; AC50: actives raise or lower the signal unless noted; outcome: actives raise or lower the signal unless noted
Procedure, shortened: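 Endogenous factor activity at a DR4 cis-element is read as reporter mRNA in transiently transfected HepG2 cells. Exposure lasts 24 h; transcripts are amplified, fluorescently labelled and sized by capillary electrophoresis, with DMSO as baseline.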

[5] = target: Aryl hydrocarbon receptor (Homo sapiens) (UniProt P35869); assay: ATG_Ahr_CIS: Attagene CIS-FACTORIAL HepG2 Assay for human Aryl Hydrocarbon Receptor (Ahr) (AID 2282930); settings: HepG2 AhR cis-factorial reporter transcription; actives raise or lower the signal
Procedure, shortened: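 HepG2, transient MRTU (cis) transfection, 24 h exposure. RNA → cDNA → PCR → 6-FAM primer extension → HpaI 2 h 37 C → CE. Fit: bidirectional, DMSO baseline.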

[6] = ATG_AP_1_CIS: Attagene CIS-FACTORIAL HepG2 Assay for human Activator Protein 1 (AP-1) (AID 2282931); settings: HepG2 Attagene cis-factorial AP-1 reporter mRNA; actives raise or lower the signal
Procedure, shortened: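 Fluorescence of labelled PCR fragments separated by capillary electrophoresis gives reporter mRNA levels. HepG2 with transfected cis-regulated reporter units, 24 h exposure; DMSO serves as baseline for bidirectional curve fits.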

[7] = ATG_BRE_CIS: Attagene CIS-FACTORIAL HepG2 Assay for human Bone Morphogenetic Protein (BMP) Response Element (BRE) (AID 2282933); settings: HepG2 BMP response element reporter, Attagene transcription factor profiling; actives raise or lower the signal
Procedure, shortened: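 Multiplexed cis-reporter assay, HepG2, 24 h exposure. mRNA from reporter units quantified via RT-PCR/CE; DMSO baseline; bidirectional curve fit.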

[8] = target: Retinoic acid receptor alpha (Homo sapiens) (UniProt P10276); assay: ATG_DR5_RAR_CIS: Attagene CIS-FACTORIAL HepG2 Assay for human Retinoic Acid Receptor Alpha (RARE), DR5 submotif (AID 2282934); settings: HepG2 Attagene cis-factorial RARE DR5 reporter, mRNA; actives raise or lower the signal;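 as to AC50: reporter responds to endogenous RAR alpha beta and gamma in HepG2 not RARA alone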
Procedure, shortened: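 HepG2, transient cis-reporter transfection, 24 h exposure. mRNA readout: RT-PCR, FAM label, HpaI cut, capillary electrophoresis. DMSO baseline, gain/loss fitting.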

[9] = target: Transcription factor E2F1 (Homo sapiens) (UniProt Q01094); assay: ATG_E2F_CIS: Attagene CIS-FACTORIAL HepG2 Assay for human E2F Transcription Factor 1 (AID 2282935); settings: HepG2 Attagene cis-reporter, E2F reporter RNA transcripts; actives raise or lower the signal
Procedure, shortened: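 Cis-element reporter mRNA induction in transiently transfected HepG2, 24 h exposure. Activity fitted in both directions relative to DMSO negative control.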

[10] = ATG_E_Box_CIS: Attagene CIS-FACTORIAL HepG2 Assay for human Enhancer Box (E-box) (AID 2282936); settings: HepG2 E-box cis-reporter transcription, actives raise or lower the signal
Procedure, shortened: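 Cells: HepG2 (human liver), transient MRTU transfection. Exposure 24 h. RNA → oligo(dT) RT → PCR → 6-FAM label → HpaI → CE. Activity fitted both directions relative to DMSO.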

[11] = ATG_M_61_CIS: Attagene CIS-FACTORIAL HepG2 Assay for M61 Transcription Factor (Internal Marker) (AID 2282937); settings: HepG2 Attagene CIS-FACTORIAL M61 internal marker reporter; actives raise or lower the signal
Procedure, shortened: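 This endpoint serves as an internal background control within a multiplexed HepG2 cis-reporter panel. Cells are exposed for 24 h; reporter mRNA is amplified, fluorescently labelled and sized by capillary electrophoresis, with DMSO as negative control.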

[12] = ATG_AP_2_CIS: Attagene CIS-FACTORIAL HepG2 Assay for human Activator Protein 2 (AP-2) (AID 2282932); settings: HepG2 AP-2 cis-reporter, Attagene transcription factor profiling; AC50: actives raise or lower the signal unless noted; outcome: actives raise or lower the signal unless noted
Procedure, shortened: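 HepG2, transient MRTU transfection, cis-regulated reporters; 24 h compound exposure; RNA isolated, RT-PCR, 6-FAM labelling, HpaI digest, CE fluorescence. DMSO = negative control/baseline, bidirectional fit.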

Measured: AC50

Sequence of CCAAT/enhancer-binding protein beta (Homo sapiens) (P17676 whole entry, looked up): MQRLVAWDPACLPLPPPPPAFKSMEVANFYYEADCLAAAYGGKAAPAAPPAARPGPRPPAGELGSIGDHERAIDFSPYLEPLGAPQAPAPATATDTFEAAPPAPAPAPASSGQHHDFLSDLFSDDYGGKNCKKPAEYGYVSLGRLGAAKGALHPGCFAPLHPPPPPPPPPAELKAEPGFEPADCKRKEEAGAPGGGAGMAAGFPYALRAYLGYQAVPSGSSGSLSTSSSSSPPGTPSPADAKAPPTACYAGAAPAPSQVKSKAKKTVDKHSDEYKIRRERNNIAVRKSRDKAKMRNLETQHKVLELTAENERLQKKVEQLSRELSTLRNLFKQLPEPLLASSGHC
Sequence of Aryl hydrocarbon receptor (Homo sapiens) (P35869 whole entry, looked up): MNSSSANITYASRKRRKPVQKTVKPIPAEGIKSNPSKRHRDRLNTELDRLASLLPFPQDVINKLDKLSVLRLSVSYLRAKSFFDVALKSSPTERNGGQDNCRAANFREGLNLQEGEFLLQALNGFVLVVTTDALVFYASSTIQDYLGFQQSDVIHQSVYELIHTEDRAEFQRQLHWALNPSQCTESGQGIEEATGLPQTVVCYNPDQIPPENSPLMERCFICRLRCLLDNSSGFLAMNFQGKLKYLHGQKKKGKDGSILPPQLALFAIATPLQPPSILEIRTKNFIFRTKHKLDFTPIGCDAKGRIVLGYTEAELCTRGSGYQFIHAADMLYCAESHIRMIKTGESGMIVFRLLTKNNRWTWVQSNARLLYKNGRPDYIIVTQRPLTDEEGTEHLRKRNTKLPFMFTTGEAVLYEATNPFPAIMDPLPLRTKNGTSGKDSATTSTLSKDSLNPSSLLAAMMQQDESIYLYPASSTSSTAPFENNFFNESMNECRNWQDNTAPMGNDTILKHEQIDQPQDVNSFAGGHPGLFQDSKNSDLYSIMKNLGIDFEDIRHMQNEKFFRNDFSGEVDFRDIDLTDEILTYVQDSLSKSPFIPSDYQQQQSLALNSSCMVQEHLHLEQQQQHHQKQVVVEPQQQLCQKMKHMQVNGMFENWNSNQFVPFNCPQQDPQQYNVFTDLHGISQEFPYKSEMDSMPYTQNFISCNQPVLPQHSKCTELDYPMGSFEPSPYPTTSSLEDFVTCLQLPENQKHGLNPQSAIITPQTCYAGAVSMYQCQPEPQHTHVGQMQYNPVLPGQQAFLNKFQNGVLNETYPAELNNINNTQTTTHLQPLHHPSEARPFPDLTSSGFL
Sequence of Transcription factor E2F1 (Homo sapiens) (Q01094 whole entry, looked up): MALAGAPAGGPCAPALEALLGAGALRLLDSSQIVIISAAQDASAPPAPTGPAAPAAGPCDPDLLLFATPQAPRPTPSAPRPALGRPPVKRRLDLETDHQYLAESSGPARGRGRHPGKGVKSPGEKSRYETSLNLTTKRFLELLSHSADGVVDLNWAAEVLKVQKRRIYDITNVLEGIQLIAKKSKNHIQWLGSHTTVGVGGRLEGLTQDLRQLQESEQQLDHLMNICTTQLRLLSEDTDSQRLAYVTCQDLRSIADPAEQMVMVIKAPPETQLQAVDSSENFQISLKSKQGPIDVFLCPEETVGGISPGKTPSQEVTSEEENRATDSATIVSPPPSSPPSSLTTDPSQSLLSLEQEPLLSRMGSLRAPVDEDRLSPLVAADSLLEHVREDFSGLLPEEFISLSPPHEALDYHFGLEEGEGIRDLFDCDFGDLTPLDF
Sequence of Retinoic acid receptor alpha (Homo sapiens) (P10276 whole entry, looked up): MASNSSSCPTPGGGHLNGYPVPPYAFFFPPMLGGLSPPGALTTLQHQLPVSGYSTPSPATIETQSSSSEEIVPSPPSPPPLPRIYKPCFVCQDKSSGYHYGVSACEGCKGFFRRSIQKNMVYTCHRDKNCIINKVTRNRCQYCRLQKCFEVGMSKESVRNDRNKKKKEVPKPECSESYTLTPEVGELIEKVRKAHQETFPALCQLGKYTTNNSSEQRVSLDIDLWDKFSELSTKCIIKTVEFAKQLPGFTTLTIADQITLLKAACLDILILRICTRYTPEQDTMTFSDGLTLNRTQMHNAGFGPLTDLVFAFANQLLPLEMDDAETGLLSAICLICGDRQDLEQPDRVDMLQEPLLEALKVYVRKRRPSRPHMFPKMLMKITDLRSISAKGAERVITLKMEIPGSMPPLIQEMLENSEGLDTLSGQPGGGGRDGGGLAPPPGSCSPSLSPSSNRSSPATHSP

C=CC(=O)OCC(CO)(COCC(COC(=O)C=C)(COC(=O)C=C)COC(=O)C=C)COC(=O)C=C
inactive: [1] | [2] | [5] | [6] | [7] | [11]
active: [3] 2.97 µM | [4] 4.59 µM | [8] 11 µM | [9] 19.6 µM | [10] 2.52 µM

O=C(Nc1ccc(Cl)c(Cl)c1)c1cc(Cl)cc(Cl)c1O
active: [4] 28.6 µM | [5] 0.0441 µM | [7] 0.695 µM | [8] 1.37 µM
inactive: [1] | [2] | [3] | [6] | [9] | [10] | [11]

CCO[Si](CCC1CCC2OC2C1)(OCC)OCC (centres undefined)
inactive: [1] | [2] | [3] | [4] | [5] | [6] | [7] | [8] | [9] | [10] | [11]

O=C1OC(=O)c2cc(-c3ccc4c(c3)C(=O)OC4=O)ccc21
inactive: [1] | [2] | [3] | [4] | [5] | [6] | [12] | [7] | [8] | [9] | [10] | [11]

CC1=CC(=O)c2ccccc2C1=O
inactive: [1] | [2] | [3] | [4] | [6] | [7] | [8] | [9] | [11]
active: [5] 1.4 µM | [10] 6.91 µM

O=C1c2ccccc2C(=O)c2c(O)c(O)cc(O)c21
inactive: [1] | [2] | [4] | [7] | [8] | [9] | [11]
active: [3] 27.3 µM | [5] 0.303 µM | [6] 19.8 µM | [10] 8.54 µM

CC(=O)Nc1ccc(S(N)(=O)=O)cc1
inactive: [1] | [2] | [3] | [4] | [5] | [12] | [7] | [8] | [9] | [10] | [11]

CNNCc1ccc(C(=O)NC(C)C)cc1
inactive: [1] | [2] | [3] | [4] | [5] | [6] | [12] | [7] | [9] | [10] | [11]

CCO[Si](C)(C)OCC
inactive: [1] | [2] | [3] | [4] | [5] | [6] | [7] | [8] | [9] | [10] | [11]

CCCCCCCCCCCC(=O)NCCCN(C)C
active: [1] 20.3 µM | [7] 17.6 µM
inactive: [2] | [3] | [4] | [5] | [12] | [8] | [9] | [10] | [11]

C=CC(=O)OCCN(CC)CC
inactive: [12] | [7] | [8] | [9] | [11]
active: [1] 26.9 µM | [2] 44.2 µM | [3] 63.2 µM | [4] 26.6 µM | [5] 65.6 µM | [6] 178 µM | [10] 37 µM

Cc1cncc(C)c1
inactive: [1] | [2] | [3] | [4] | [5] | [12] | [7] | [8] | [9] | [10] | [11]

Nc1ccc(O)c(C(=O)O)c1
inactive: [1] | [2] | [3] | [4] | [5] | [12] | [7] | [8] | [9] | [10] | [11]

CCCCCC(C)OC(=O)COc1ccc(Cl)c2cccnc12 (centres undefined)
active: [4] 100 µM
inactive: [1] | [2] | [3] | [5] | [6] | [12] | [7] | [8] | [9] | [10] | [11]

CCCCCCCCCCCCCCCCCC[N+](C)(C)Cc1ccccc1
active: [2] 75.8 µM | [4] 12.8 µM | [5] 12.3 µM | [12] 88.1 µM | [7] 4.38 µM | [9] 12.8 µM | [10] 18.4 µM
inactive: [1] | [3] | [8] | [11]

COC(O)c1ccccc1 (centres undefined)
inactive: [1] | [2] | [3] | [4] | [5] | [12] | [7] | [8] | [9] | [10] | [11]

O=C(c1cc(O)c(O)c(O)c1)c1ccc(O)c(O)c1O
active: [5] 36 µM | [7] 4.01 µM
inactive: [1] | [2] | [3] | [4] | [6] | [8] | [9] | [10] | [11]

O=C(Nc1cccc([N+](=O)[O-])c1)c1cc2ccccc2cc1O
inactive: [1] | [2] | [4] | [12] | [8] | [10] | [11]
active: [5] 0.411 µM | [6] 2.31 µM | [7] 1.17 µM | [9] 2.35 µM

CCc1cccc(CC)c1N(COC)C(=O)CS(=O)(=O)O
inactive: [1] | [2] | [4] | [5] | [6] | [7] | [8] | [9] | [10] | [11]

Nc1ccn([C@@H]2O[C@H](CO)[C@@H](O)C2O)c(=O)n1 (some centres undefined)
inactive: [1] | [2] | [4] | [5] | [6] | [7] | [8] | [9] | [10] | [11]

C[C@]12CC[C@@H]3c4ccc(O)cc4CC[C@H]3[C@@H]1CC[C@@H]2OC(=O)CCC1CCCC1
inactive: [1] | [8] | [9] | [11]
active: [2] 137 µM | [3] 25.3 µM | [4] 14.8 µM | [5] 126 µM | [7] 58.2 µM | [10] 73.3 µM

CCOC(=O)CN[C@@H](C(=O)N1CC[C@H]1C(=O)NCc1ccc(/C(N)=N/O)cc1)C1CCCCC1
inactive: [1] | [2] | [4] | [5] | [6] | [7] | [8] | [9] | [10] | [11]

O=C(OC(=O)C(F)(F)C(F)(F)F)C(F)(F)C(F)(F)F
inactive: [1] | [2] | [4] | [5] | [6] | [12] | [7] | [8] | [9] | [10] | [11]

CCCCCCCCCCCCCCCC(=O)OC
inactive: [1] | [2] | [4] | [5] | [6] | [12] | [7] | [8] | [9] | [10] | [11]

COc1ccccc1NC(=O)c1cc2ccccc2cc1O
inactive: [2] | [6] | [12] | [8] | [9] | [11]
active: [1] 31.6 µM | [4] 41.9 µM | [5] 0.0553 µM | [7] 26.1 µM | [10] 26.7 µM
